The results in this text go back to PubChem BioAssay (NCI).

About 83,000 compounds went through this panel and 20% of them were active in at least one assay; those are over-represented in the sample as a whole.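 How to read the values: 0–100, growth inhibition (40 = 60% inhibited); 0, no net growth; -100 to 0, cell death (-40 = 40% of starting cells died; -100 = all dead).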 Values without a mark were called inactive. The source made the active and inactive calls. The calls were made as follows: active = growth percent below 10; inactive = the rest.

Some test systems named below: NCI-H23 lung; NCI-H226 lung; NCI-H322M lung; HOP-62 NSCLC; NCI-H460 lung; HOP-92 NSCLC; NCI-H522 lung; A549/ATCC NSCLC; 786-0 renal; COLO 205 colon.
Experiment in all cases: NCI-60 one-dose screen, 48 h (100 = growth as untreated, 0 = no growth, -100 = all killed)
Common to all, as to conditions: 10 µM unless noted

On to `Cn1cc(-c2nc(-c3c[nH]c4c(Cl)nccc34)cs2)c2cc(F)ccc21`, for which the growth with NCI-H23 lung is 104%; in the assay on NCI-H226 lung, 95.5%; in the assay with NCI-H322M lung, 102%; in the assay with HOP-62 NSCLC it was 88.5%; in the assay with NCI-H460 lung, 98.3%; in the assay on HOP-92 NSCLC, 98.2%. Besides, the growth in the assay with NCI-H522 lung is 90.2%; in the assay on A549/ATCC NSCLC, 74.5%; in the assay on 786-0 renal, 94.7%; in the assay with COLO 205 colon it was 99.8%.

Turning to `CC(=O)Oc1ccc(/C=N/NC(N)=S)nc1`, the growth is 37.8% in the assay with NCI-H23 lung; 32.1% in the assay with NCI-H226 lung; 92.8% with NCI-H322M lung; 74.5% with HOP-62 NSCLC; 96.4% in the assay with NCI-H460 lung; 63.9% in the assay with HOP-92 NSCLC. Besides, the growth in the assay on NCI-H522 lung is 74.5%; with A549/ATCC NSCLC it was 98.2%; in the assay on 786-0 renal it was 53.3%; with COLO 205 colon, 92.7%.

In the case of `COc1cccc(-c2ccc3c(c2)NC(=O)/C3=C\c2ccc[nH]2)c1`, the growth in the assay with NCI-H23 lung is 31.4%; in the assay with NCI-H226 lung it was 50.5%; in the assay with NCI-H322M lung, 45.2%; in the assay with HOP-62 NSCLC it was 62.7%; in the assay with NCI-H460 lung, 11.5%; with HOP-92 NSCLC, 93.5%. In addition, the growth in the assay with NCI-H522 lung was 10.4%; with A549/ATCC NSCLC, 57.1%; in the assay with 786-0 renal it was 48.1%; with COLO 205 colon it was 30%.

`COc1ccc(-c2nc3sccn3c2/C=C/C(=O)c2ccc3c(c2)OCO3)cc1`: the growth in the assay on NCI-H23 lung is 99.7%; in the assay with NCI-H226 lung, 84.7%; with NCI-H322M lung, 88.5%; with HOP-62 NSCLC it was 97.5%; in the assay on NCI-H460 lung it was 108%; with HOP-92 NSCLC, 82.8%. Further, the growth in the assay on NCI-H522 lung is 57.8%; in the assay with A549/ATCC NSCLC it was 95%; with 786-0 renal, 96.8%; in the assay with COLO 205 colon, 211%.

For `COC(=O)CNC(=O)[C@]12CCC(C)(C)C[C@H]1C1=CC[C@@H]3[C@@]4(C)Cc5c([nH]c6ccccc56)C(C)(C)[C@@H]4CC[C@@]3(C)[C@]1(C)CC2`, the growth was 92.9% with NCI-H23 lung; 83.5% with NCI-H226 lung; 91.6% in the assay with NCI-H322M lung; 87.8% in the assay with HOP-62 NSCLC; 87.7% in the assay on NCI-H460 lung; 101% with HOP-92 NSCLC. Also, the growth is 80.5% in the assay with NCI-H522 lung, 50.4% in the assay on A549/ATCC NSCLC, 91.6% with 786-0 renal and 87% in the assay on COLO 205 colon.

Turning to `CCCCCCCCCCCCCCCC[N+]1(C)CCN(SN2CC[N+](C)(CCCCCCCCCCCCCCCC)CC2)CC1`, the growth in the assay with NCI-H23 lung was 52.8%; in the assay with NCI-H226 lung, 78.9%; in the assay on NCI-H322M lung, 80.3%; in the assay on HOP-62 NSCLC, 56.6%; with NCI-H460 lung it was 29.6%; in the assay with HOP-92 NSCLC, 15.5%. For the same compound, the growth with NCI-H522 lung is 54.8%; in the assay with A549/ATCC NSCLC, 72%; in the assay on 786-0 renal, 30.3%; with COLO 205 colon it was 61%.

Take `COc1ccc(C(=O)c2cc(C)c(OC)c(C)c2)c(OC)c1NC(C)=O`: the growth with NCI-H23 lung is 29.5%; in the assay with NCI-H226 lung, 17.4%; with NCI-H322M lung, 42.7%; in the assay on HOP-62 NSCLC it was 20.3%; with NCI-H460 lung it was 3.32% (active); in the assay on HOP-92 NSCLC it was 6.76% (active). Besides, the growth in the assay on NCI-H522 lung is 13.4%; with A549/ATCC NSCLC, 18.1%; in the assay with 786-0 renal, 13.7%; in the assay on COLO 205 colon it was -5.99% (active).

Consider `c1ccc2c(-c3nccs3)c[nH]c2c1`, for which the growth is 96.2% in the assay with NCI-H23 lung; 97% in the assay with NCI-H226 lung; 98% in the assay on NCI-H322M lung; 99.2% with HOP-62 NSCLC; 105% in the assay with NCI-H460 lung; 89.7% in the assay on HOP-92 NSCLC. Also, the growth in the assay with NCI-H522 lung is 92.2%; with A549/ATCC NSCLC, 100%; in the assay with 786-0 renal, 88.8%; in the assay with COLO 205 colon it was 119%.

Regarding `O=C(CCN1CCCC1)Nc1ccc2c(Nc3ccc(F)cc3)c3ccccc3nc2c1`, the growth in the assay with NCI-H23 lung is -12.8% (active); in the assay with NCI-H226 lung it was 42.7%; in the assay on NCI-H322M lung, -14.6% (active); in the assay with HOP-62 NSCLC, -12.5% (active); in the assay with NCI-H460 lung, -66.4% (active); with HOP-92 NSCLC, 4.17% (active). Further, the growth in the assay on NCI-H522 lung is -22.6% (active); with A549/ATCC NSCLC, -21.8% (active); in the assay with 786-0 renal it was -35.9% (active); in the assay on COLO 205 colon, -33.2% (active).

Regarding `C=C1C(=O)O[C@H]2[C@H]1CC/C(COC(=O)NCCc1c[nH]c3ccc(OC)cc13)=C\CC[C@@]1(C)O[C@@H]21`, the growth is 73.9% in the assay on NCI-H23 lung; 51% in the assay with NCI-H226 lung; 87.2% in the assay with NCI-H322M lung; 83.4% in the assay on HOP-62 NSCLC; 69.4% in the assay on NCI-H460 lung; -8.74% (active) in the assay with HOP-92 NSCLC. The growth was -74.2% (active) in the assay with NCI-H522 lung, 64.2% with A549/ATCC NSCLC, -35.4% (active) in the assay on 786-0 renal and -47.2% (active) in the assay with COLO 205 colon.

For the compound `O=C(NCCc1ccccc1)Nc1ccc2cc3ccc(NC(=O)NCCc4ccccc4)cc3nc2c1`, the growth in the assay on NCI-H23 lung is 10.3%; in the assay with NCI-H226 lung, 88.7%; with NCI-H322M lung, 19.2%; with HOP-62 NSCLC it was 39.4%; in the assay with NCI-H460 lung, 16.8%; in the assay with HOP-92 NSCLC, 68.1%. For the same compound, the growth in the assay with NCI-H522 lung is -10.8% (active); in the assay with A549/ATCC NSCLC, 73.8%; with 786-0 renal it was 38.4%; in the assay on COLO 205 colon it was 10.8%.

As for `O=C1Nc2cc(-c3ccc(NC(=O)C4CC4)cc3)ccc2/C1=C/c1ccc[nH]1`, the growth was 61.3% with NCI-H23 lung; 101% in the assay with NCI-H226 lung; 86.2% with NCI-H322M lung; 104% in the assay on HOP-62 NSCLC; 61.4% in the assay with NCI-H460 lung; 129% with HOP-92 NSCLC. Besides, the growth in the assay on NCI-H522 lung was 92.5%; with A549/ATCC NSCLC, 107%; in the assay with 786-0 renal it was 105%; in the assay on COLO 205 colon, 117%.

For `O=C1Nc2ccc(F)cc2/C1=C\c1c(-c2ccccc2)nc2ccccn12`, the growth was 53.4% in the assay on NCI-H23 lung; 91.5% in the assay with NCI-H226 lung; 76.3% in the assay on NCI-H322M lung; 72.5% with HOP-62 NSCLC; 81.5% in the assay with NCI-H460 lung; 72.7% in the assay with HOP-92 NSCLC. The growth in the assay on NCI-H522 lung was 21.3%; in the assay on A549/ATCC NSCLC, 71.7%; with 786-0 renal it was 75.4%; with COLO 205 colon it was 91.9%.
